# Hits are enriched below; roughly 2.5% of the tested compounds scored in any of these assays.
# APE1 inh – blocks human APE1 abasic DNA cleavage. P27695. recombinant APE1, TAMRA/BHQ-2 abasic DNA cleavage fluorescence. Potency, µM (highest dose often 65.8 µM), inactives show at the top dose activity change, negative = inhibition, most hits filed as inhibitors. hit rate 0.35% among 350,000. AID 2517;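 also: potency is read from the fitted curve at half-maximal effect; plate controls were vehicle for no effect and reference inhibitor for full effect; nearly all actives have a fitted effect of over 55% in size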
#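 Incision of a quenched TAMRA/BHQ-2 THF abasic-site duplex (50 nM) by 0.75 nM APE1, after 15 min compound preincubation, measured as fluorescence increase over three 60 s reads. Values normalized to buffer, DMSO and NSC13755 control wells.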
# Pol iota inh – DNA polymerase iota (human) inhibition | Q9UNA4 | Pol iota fluorescent replication assay, 10 min | Potency, µM (doses to about 115 µM), without a hit: at the highest dose activity, negative = inhibition, actives largely listed as inhibitors | hit rate 1% among 390,000; also: potency is read from the fitted curve at half-maximal effect
#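 Fluorescent replication assay read twice, at 0 min and 10 min after adding 50 nM (final) substrate. Enzyme (10 nM) and compounds were first incubated 15 min at room temperature; enzyme-free buffer wells were negative controls.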
# Pol beta inh – DNA polymerase beta (human) inhibition; P06746; Pol beta primer extension/strand displacement, fluorescence kinetic; Potency, µM (highest dose often 114 µM), for the others: top-dose activity change, negative = inhibition, hits mostly inhibitors; hit rate 1.3% among 340,000; AID 485314; also: potency is read from the fitted curve at half-maximal effect; % is scaled to controls: 0 for no effect and ±100 for the full control effect
#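 Curves were derived by four-parameter Hill fits of normalized qHTS data. The kinetic fluorescent primer-extension read was taken at 0 and 10 min after 50 nM substrate, following a 15 min room-temperature preincubation of 10 nM enzyme with compounds.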
# Pol kappa inh-1 – blocks human DNA polymerase kappa activity | Q9UBT6 | purified Pol kappa, fluorescent DNA synthesis assay, 10 min | Potency, µM (series often up to 107 µM), without a hit: top-dose activity, negative = inhibition, hits mostly inhibitors | hit rate 0.53% among 400,000; also: potency is read from the fitted curve at half-maximal effect; % is scaled to controls: 0 for no effect and ±100 for the full control effect
# Target sequence (Q9UBT6 whole entry, looked up): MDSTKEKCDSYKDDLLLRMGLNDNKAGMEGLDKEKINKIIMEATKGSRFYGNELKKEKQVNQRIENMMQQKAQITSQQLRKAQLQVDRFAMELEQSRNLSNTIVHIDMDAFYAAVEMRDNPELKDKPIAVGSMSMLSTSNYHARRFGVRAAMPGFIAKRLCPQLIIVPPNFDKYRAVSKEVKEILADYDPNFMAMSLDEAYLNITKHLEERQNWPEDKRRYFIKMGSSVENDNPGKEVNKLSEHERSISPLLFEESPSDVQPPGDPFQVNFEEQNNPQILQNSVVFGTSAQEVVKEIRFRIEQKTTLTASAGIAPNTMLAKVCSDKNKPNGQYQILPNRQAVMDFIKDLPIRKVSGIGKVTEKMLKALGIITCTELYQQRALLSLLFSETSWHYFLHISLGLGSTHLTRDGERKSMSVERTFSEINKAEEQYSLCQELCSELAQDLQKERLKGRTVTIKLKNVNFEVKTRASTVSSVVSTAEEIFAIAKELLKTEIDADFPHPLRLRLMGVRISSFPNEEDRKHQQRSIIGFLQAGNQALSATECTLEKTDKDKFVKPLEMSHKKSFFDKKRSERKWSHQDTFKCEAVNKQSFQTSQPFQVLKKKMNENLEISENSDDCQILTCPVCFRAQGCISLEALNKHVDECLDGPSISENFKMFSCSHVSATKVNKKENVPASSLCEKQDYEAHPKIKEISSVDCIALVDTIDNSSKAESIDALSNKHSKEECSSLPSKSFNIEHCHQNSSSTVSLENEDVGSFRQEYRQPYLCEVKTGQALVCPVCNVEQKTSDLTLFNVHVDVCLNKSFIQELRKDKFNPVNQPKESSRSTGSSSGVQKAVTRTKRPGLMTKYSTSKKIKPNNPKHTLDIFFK
#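 Enzyme at 10 nM met test compounds for 15 min at room temperature. Substrate addition (50 nM final) began the reaction, which was monitored by fluorescence at 0 and 10 min.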
# Pol eta inh-1 – inhibitors of human DNA polymerase eta | Q9Y253 | recombinant Pol eta, fluorescent DNA replication assay | Potency, µM (series often up to 114 µM), for the others: top-dose activity change, negative = inhibition, hits mostly inhibitors | hit rate 1.2% among 390,000; also: potency is read from the fitted curve at half-maximal effect; % is scaled to controls: 0 for no effect and ±100 for the full control effect
#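 Pol eta (10 nM) was preincubated with compounds for 15 min at room temperature, after which fluorescent replication substrate (50 nM final) was added to start the reaction. Fluorescence was read kinetically at 0 and 10 min.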
# L3MBTL1 block – inhibitors of human L3MBTL1; Potency, µM (top dose mostly 57.1 µM), without a hit: at the highest dose activity, negative = inhibition, hits mostly inhibitors; AID 485360; hit rate 0.66% among 230,000; Q9Y468; AlphaScreen L3MBTL1–H3K9me1 peptide binding; also: potency is read from the fitted curve at half-maximal effect; % is scaled to controls: 0 for no effect and ±100 for the full control effect; nearly all actives have a fitted effect of over 60% in size
#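 L3MBTL1 (50 nM) pre-complexed 30 min with biotinylated H3(1-15)K9me1 peptide (75 nM), then compounds added for 30 min at room temperature; AlphaScreen streptavidin donor/nickel chelate acceptor beads (10 ug/mL final) read after 30 min dark incubation.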
# GALK inh confirm – galactokinase (human) inhibition, confirmation; shares compounds with Pol eta inh-1; purified GALK, Kinase-Glo ATP depletion luminescence; Potency, µM (doses to about 115 µM), inactives show at the highest dose activity, negative = inhibition, hits mostly inhibitors; hit rate 70% among 150; AID 2015
# GALK redox cs – redox cycling activity in phenol red-HRP assay; shares compounds with Pol eta inh-1; Phenol red-HRP H2O2 redox cycling, absorbance 600 nm; Potency, µM (highest dose often 115 µM), for the others: at the top dose activity change, negative = H2O2 signal, hits mostly inhibitors; hit rate 40% among 150; AID 2035
# HEK293 viability – reduces HEK-293 cell viability in GALK counter-screen; Potency, µM (doses to about 46.1 µM), for the others: at the highest dose activity change, negative = cytotoxicity, usual class: inhibitors; HEK-293 viability, ATP luminescence (CellTiter-Glo), 24/48 h; AID 2547; shares compounds with Pol eta inh-1; hit rate 10% among 170; also: potency is read from the fitted curve at half-maximal effect; % is scaled to controls: 0 for no effect and ±100 for the full control effect
# Pol kappa inh-2 – Pol kappa (human) inhibition, cherry-pick confirmation. shares compounds with Pol eta inh-1. purified Pol-kappa, fluorescent strand-displacement substrate. Potency, µM, hits mostly inhibitors. hit rate 76% among 920; also: potency is read from the fitted curve at half-maximal effect
# Pol eta inh-2 – confirmation of human DNA polymerase eta inhibitors | shares compounds with Pol eta inh-1 | hit rate 64% among 2,600 | Potency, µM, usual class: inhibitors | Pol eta primer extension, TAMRA/BHQ fluorescence, 10 min; also: potency is read from the fitted curve at half-maximal effect
# Numbers without * were called inactive; ? = inconclusive; / = no result given; [ ] = dose if it differs, or a comment. Calls follow the shape of the dose curve; as a rule, active = well fitted curve in the direction sought with a large enough effect; inconclusive = small, poorly fitted or top-dose-only effect, or another doubt; inactive = no such curve, though single readings can be large; an effect the other way counts as inactive or inconclusive.
SMILES,APE1 inh,Pol iota inh,Pol beta inh,Pol kappa inh-1,Pol eta inh-1,L3MBTL1 block,Pol eta inh-2,others
N#Cc1c(NC(=O)c2ccc(Br)o2)n(-c2ccccc2)c2nc3ccccc3nc12,-11%,10µM*,-1%,-5%,35µM*,-7%,/,GALK inh confirm=27µM*;GALK redox cs=5.3µM*;HEK293 viability=-12%
CCOc1ccccc1NC(=O)c1c(NCc2ccc(C)o2)sc2c1CCCCC2,/,17%,5%,-11%[60.1 µM],-8%,/,/,
CC(/C=N/n1c(-c2ccncc2)n[nH]c1=S)=C\c1ccco1,26%,20µM*,-15%,50µM*,?,/,?,
C=N[C@@H](C(=O)N[C@@H]1C(=O)N2[C@@H]1SC(C)(C)[C@@H]2C(=O)O)c1ccccc1,-1%,/,/,/,/,/,/,
CCOC(=O)[C@@H]1[C@H]2COc3ccccc3[C@@H]2N2C(=O)N(c3ccc(OC)cc3)C(=O)[C@@]12C,21%,-2%,27%,-14%,-4%,-4%,/,
COc1cccc(NC(=O)Cn2cc(S(=O)(=O)N3CCCC3)c(S(=O)(=O)N3CCCC3)c2)c1,/,?,?,-33%,89µM*,/,?,Pol kappa inh-2=38*
CCOc1cc(CNC(=O)NC2COc3ccccc3C2)cc(OCC)c1OCC (stereo not drawn),/,7%,5%,-3%[60.1 µM],-13%,/,/,
N=C1/C(=C\c2ccc(OC(=O)c3ccc(F)cc3)cc2)C(=O)N=C2SC(N3CCCC3)=NN12,19%,-12%,-1%,-27%,56µM*,?,/,Pol kappa inh-2=67*
CCS(=O)(=O)n1nc(-c2ccc(C)cc2)nc1N,11%,5%,-13%,-15%,-7%,3%,/,
Cc1nn(CCc2nn[nH]n2)c2nc(-c3ccc(C4CCCCC4)cc3)cc(C(F)(F)F)c12,7%,29%,?,-35%,45µM*,-15%,?,
CC(=O)/C(N=Nc1ccc(C(=O)O)cc1[N+](=O)[O-])=C(\C)O,10µM*,50µM*,?,?,11µM*,/,?,
Cc1ccc2nc3sc(C(=O)NCc4ccco4)cc3cc2c1,/,/,/,/,/,/,76*,
CC1=CC2(O)OCCN(CCO)C2=CC1=O (stereo not drawn),?,?,25µM*,?,?,?,?,
O=c1nc2s/c(=C\c3ccc(-c4ccccc4[N+](=O)[O-])o3)c(=O)n2nc1-c1ccccc1,12%,7%,5µM*,-3%,?,2.2µM*,76*,
Cc1ccc(NC(=O)C2CCN(S(=O)(=O)c3cc([N+](=O)[O-])ccc3Cl)CC2)nc1,-16%,?,/,?,?,-8%,/,
O=C1OC2(c3ccccc31)c1ccccc1-c1ccccc12,/,75%,/,-13%,-8%,/,/,
O=C(N/N=C/c1ccncc1)c1cc([N+](=O)[O-])cc([N+](=O)[O-])c1O,-3%,?,0%,-5%,25µM*,-10%,?,
Cc1ccc(C(=O)CSC2=C(C#N)C(c3ccco3)CC(=O)N2)c(C)c1 (stereo not drawn),?,18µM*,32µM*,?,79µM*,?,?,
COC(=O)c1sccc1S(=O)(=O)N(CC(=O)Nc1c(C)cccc1C)c1ccc(C)c(C)c1,/,-3%,0%,-20%,-15%,/,/,
N#CCSc1nnc(SCC#N)s1,?,?,?,?,20µM*,/,76*,
COC(=O)c1ccc(C)c(NC(=O)CSc2sc3c(O)cc(=O)[nH]c3c2C#N)c1,16%[12.4 µM],13µM*,35µM*,22µM*,10µM*,/,?,Pol kappa inh-2=?
COc1ccc(N=C2S/C(=C\c3ccc(OC(C)C(=O)O)c(OC)c3)C(=O)N2CCc2c[nH]c3ccccc23)cc1 (stereo not drawn),-8%,?,35µM*,?,32µM*,-13%,/,GALK inh confirm=42µM*;GALK redox cs=-5%;HEK293 viability=10%
COc1ccccc1CNC(=O)C(CC(C)C)NC(=O)C1CCC(C)CC1 (stereo not drawn),8%,2%,9%,5%,1%,/,/,
Cc1ccc(CNC(=O)c2ccc(Cn3c(=O)c4ccccc4n(CC(=O)Nc4c(C)cc(C)cc4C)c3=O)cc2)cc1,/,21%,?,0%,-27%,/,/,
